From ChEMBL document CHEMBL1157539, “Thousands of chemical starting points for antimalarial lead identification” (Nature, 2010)

Tests used:
Format in all cases: functional
Plasmodium falciparum [1] = assay: GSK_TCMDC: Inhibition of Plasmodium falciparum 3D7 in whole red blood cells, using parasite LDH activity as an index of growth. Test compounds present at 2uM
Plasmodium falciparum [2] = assay: GSK_TCMDC: Inhibition of Plasmodium falciparum Dd2 in whole red blood cells, using parasite LDH activity as an index of growth. Test compounds present at 2uM
HepG2 = assay: GSK_TCMDC: Percent inhibition of human HepG2 cell line. Test compounds present at 10uM.

| Compound | Inhibition (Plasmodium falciparum [1]) | Inhibition (Plasmodium falciparum [2]) | Inhibition (HepG2) |
| --- | --- | --- | --- |
| O=C(Nc1cccc(CN2CCCN(Cc3ccc(O)cc3)CC2)c1)c1cc2ccccc2o1.O=C(O)C(F)(F)F | 95% | 62% | 10% |
| CN1CCN(c2ccnc3ccc(NC(=O)N(C)c4ccc(Cl)c(Cl)c4)cc23)CC1 | 100% | 85% | 5% |
| Oc1ccc2ccccc2c1CNCC1CCCCC1 | 98% | 93% | 0% |
| COc1ccc(CN(C)CCCc2ccc(NC(=O)Cc3ccc4nc(-c5ccccc5)ccc4c3)cc2)cc1OC | 98% | 0% | 10% |
| Cc1ccccc1C(=O)NC(NC(=S)Nc1ccc([N+](=O)[O-])cc1)C(Cl)(Cl)Cl (stereo not drawn) | 100% | 39% | 0% |
| CC(Oc1ccc(NC(=O)c2cccs2)cc1)C(=O)c1ccc(Cl)cc1 (stereo not drawn) | 92% | 83% | 0% |
| COc1ccccc1C1CCN(C2CCC(NC(=O)/C=C/c3ccc(F)c(F)c3)CC2)CC1 (stereo not drawn) | 94% | 9% | 49% |
| COc1ccccc1N1CCN(C(C(=O)NCc2cccc(F)c2)c2ccc(C)cc2)CC1 (stereo not drawn) | 94% | 80% | 4% |
| Cc1noc(C)c1-c1cccc(CNCc2ccc(-c3ccc(-c4nc5ccccc5[nH]4)s3)cc2)c1.O=C(O)C(F)(F)F | 100% | 79% | 41% |
| Br.CC1(C)NC(N)=NC(=N)N1OCCCCCOc1ccccc1 | 95% | 97% | 61% |
| Cc1ccccc1C1CCN(C2CCC(NC(=O)c3cc(-c4ccccc4)oc3C)CC2)CC1 (stereo not drawn) | 100% | 32% | 46% |
| COc1ccc(-c2nccc(NC(=N)NCc3ccccc3)n2)cc1 | 83% | 21% | 27% |
| CCCCCOc1ccc(C=NNc2nc(O)cc(-c3ccccc3)n2)cc1 | 88% | 86% | 0% |
| Cc1c(-c2cccc(Br)c2)[nH]c2nc(N)nc(N)c12 | 100% | 61% | 8% |
| CC(=O)Nc1ncc(C(=O)Nc2cccc(-c3cccc(-c4nc5cccc(C)c5[nH]4)c3)c2)s1 | 94% | 64% | 15% |
| O=C1Nc2cccc3c2C1(CCCCN1CCC(c2c(-c4ccccc4)[nH]c4ccccc24)CC1)CCC3 (stereo not drawn) | 84% | 33% | 18% |
| COc1cc(NC(=O)/C=C/c2ccccc2OC(F)(F)F)cc(OCCN2CCCCC2)c1.O=C(O)C(=O)O | 96% | 6% | 25% |
| CC(=NNC(S)=NC(C)(C)C)c1ccccn1 | 99% | 100% | 63% |
| Nc1nc(N)c2c(ccc3c2ccn3Cc2cc3c(cc2Cl)OCO3)n1 | 95% | 94% | 58% |
| O=[N+]([O-])c1cccc(/C=N/Nc2ccnc3cc(F)ccc23)c1 | 100% | 100% | 4% |
| CCC(C)NCC(O)(c1ccc(Cl)cc1)c1ccc(Cl)cc1 (stereo not drawn) | 95% | 76% | 5% |

| Compound | Inhibition (Plasmodium falciparum [1]) | Inhibition (Plasmodium falciparum [2]) | Inhibition (HepG2) |
| --- | --- | --- | --- |
| CN(C)CCc1coc2ccc(C(=O)Nc3ccc(-c4ccc(O)cc4)cc3)cc12 | 100% | 40% | 28% |
| COc1ccc2nccc([C@@H](O)CN3CCC(NCc4cc5cccc(OC)c5o4)CC3)c2c1.O=C(O)C(=O)O | 99% | 81% | 10% |
| Cc1cc(NC(=O)Nc2ccc(C(C)(C)C)cc2)c2ccccc2n1 | 100% | 57% | 0% |
| O=C(NCCc1ccccc1)N(Cc1cccc(-c2ccc(CNCc3ccc4c(c3)OCO4)cc2)c1)C1CCN(Cc2ccccc2)CC1.O=C(O)C(F)(F)F | 94% | 70% | 11% |
| CC(=NNC(S)=NCCc1ccccc1)c1ccccn1 | 100% | 99% | 73% |
| CCC[C@@H](C(=O)NCCc1cccc(OC)c1)N1C(=O)c2c(ccc(OC)c2OC)C1C(=O)Nc1c(C)cccc1C (stereo partly drawn) | 94% | 32% | 6% |
| CN1CCC(NC(=O)c2cc(Oc3ccc4c(c3)CCN4C(=O)Nc3cccc(C(F)(F)F)c3)ccn2)CC1.O=C(O)C(F)(F)F | 92% | 17% | 16% |
| Cc1ccccc1C1CCN(C2CCC(NC(=O)/C=C/c3cccc(C(F)(F)F)c3)CC2)CC1 (stereo not drawn) | 100% | 54% | 96% |
| CCCN1CCN(CCCNC(=O)c2cc3c(-c4ccc(Cl)cc4)nn(C)c3s2)CC1 | 88% | 20% | 46% |
| CN(CCC(O)c1ccc(Cl)c(Cl)c1)CC1CC1C(=O)c1ccccc1 (stereo not drawn) | 98% | 96% | 11% |
| O=C(N[C@@H](Cc1ccccc1)C(=O)NCCN1CCCCC1)c1ccc(O)c(-c2cccc(C(F)(F)F)c2)c1 | 92% | 3% | 0% |
| CC(C)[C@H](NC(=O)c1c(F)cccc1F)C(=O)Nc1ccc(Cc2nc3ccccc3s2)cc1 | 82% | 72% | 3% |
| CN1CCCCC1CCc1cc(C(=O)Nc2ccc(-c3ccc(O)cc3)cc2)ccc1O (stereo not drawn) | 91% | 11% | 6% |
| Cc1ccc(O)cc1Nc1ccnc2ccc(C(C)(C)C)cc12 | 100% | 100% | 6% |
| Cl.O=C(CCCC(=O)Nc1ccc(C2=NCCN2)cc1)Nc1ccc(C2=NCCN2)cc1 | 91% | 81% | 3% |
| Cl.Nc1ccnc2ccc(OCCCCCCc3ccccc3)cc12 | 100% | 99% | 96% |
| Fc1cccc(Nc2nc(NCc3ccc(OCc4ccccc4)cc3)nc(Nc3cccc(F)c3)n2)c1 | 84% | 14% | 5% |
| CC(C)(C)c1ccc(CN2CCC(NC(=O)c3ccc(-c4cccc(F)c4)s3)CC2)cc1.O=C(O)C(F)(F)F | 92% | 24% | 35% |
| O=C(/C=C/c1cccc(OC(F)(F)F)c1)NCCCCCN1CCC(c2c[nH]c3ccccc23)CC1 | 93% | 13% | 27% |
| COc1cc2nc(N3CCC(CNC(=O)/C=C/c4cccc(C)c4)CC3)nc(N)c2cc1OC | 100% | 68% | 16% |
